Compounds without any hit were thinned out: in the full panel of roughly 83,000, 20% have a hit.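 Testing used 96-well plates and a 48-hour single-concentration exposure. Example: -40 means 40% of the starting cells died.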 A number with no mark means an inactive call. Activity calls are given as the source filed them. The calls were made as follows: active = growth percent below 10; inactive = the rest.

In this test the test system is HL-60(TB) leukemia. Kind of test: NCI-60 one-dose screen, 48 h (100 = growth as untreated, 0 = no growth, -100 = all killed). Conditions: 10 µM unless noted.
Consider `CS(=O)(=O)Nc1cncc(-c2ccc3ncnc(Nc4ccc(F)c(Cl)c4)c3c2)c1`, for which the growth was 6.11% (active). For `Cc1cccc(NCS(=O)(=O)O)c1`, the growth was 103%. Regarding `O=S(=O)(c1ccc(NC(=S)NCc2cccnc2)cc1)N1CCCCC1`, the growth was 64.9%.

`CO[C@H]1C[C@@H]2CC[C@@H](C)[C@@](O)(O2)C(=O)C(=O)N2CCCC[C@H]2C(=O)O[C@H]([C@H](C)C[C@@H]2CC[C@@H](O)[C@H](OC)C2)CC(=O)[C@H](C)C=C(C)[C@@H](O)[C@@H](OC)C(=O)[C@H](C)C[C@H](C)/C=C/C=C/C=C1C`: the growth is 83%. Regarding `O=C1c2cccc3c(-c4ccc5c(c4)ncn5C4CCCCC4)ccc(c23)C(=O)N1c1nc2ccccc2s1`, the growth was 76%. Consider `CCCCC[C@H](O)C/C=C1/C(=O)C=C[C@@H]1C/C=C\CCCC(=O)O`, for which the growth is 90.7%. As for `COc1cc(-c2nc(SCC(=O)Nc3ccc(C(C)=O)cc3)[nH]c(=O)c2C#N)cc(OC)c1OC`, the growth was -54.3% (active). For `N#Cc1c(NCc2ccccc2I)sc2c1CCCCC2`, the growth was 100%. Take `CC(=O)N1N=C(c2ccc(Nc3nc(Nc4ccc(F)cc4)nc(Nc4ccc(F)cc4)n3)cc2)CC1c1ccc(N(C)C)cc1` (stereo not given): the growth is 10% (active).

For the compound `Cc1cc(C2(c3cc(C)c(O)cc3C)OS(=O)(=O)c3ccccc32)c(C)cc1O`, the growth was 87.8%. The same measure for `COc1ccc(/C(=C2\O[C@@H]([C@H]3COC(C)(C)O3)[C@H]3OC(C)(C)O[C@@H]23)c2cc(OC)c(OC)c(OC)c2)cc1O`: 20.7%; for `O=C1CC(C(F)(F)F)=NN1C(=O)c1nn(-c2ccc(Cl)cc2)cc1O`: 105%. With `COc1ccc(-c2nc(-c3nc4cc(Cl)c(F)cc4[nH]3)c3ccccn23)cc1`, the growth is 46.4%.

In the case of `O=S(c1ccccc1)c1ccc2nnnn2n1` (stereo not given), the growth was 42.5%. As for `COc1cccc(-c2ccc3c(c2)C2CCN(Cc4ccccc4)C3C2)c1` (stereo not given), the figure is 46.2%; as for `CN1CCN(Cc2ccc(C(=O)Nc3cncc(C#Cc4cnc(N)c5ccccc45)c3)cc2C(F)(F)F)CC1`, -71.5% (active). As for `CCCCCCCCN1C(=O)/C(=c2\sc3n(c2=O)C2C(NN=3)N(CC)C(=O)N2CC)c2ccccc21` (stereo not given), the figure is 114%; as for `COc1ccc2[nH]c(O)c(/C=c3/ccc4c(c3)N=C(c3ccc(C(F)(F)F)cc3)N=4)c2c1`, 94.4%. `COC(=O)/C=C1/SC(=Nc2cccc(Cl)c2)N(CCc2c[nH]c3ccc(O)cc23)C1=O`: the growth was -11.4% (active). `c1ccc2cc(Cn3cc[n+](Cc4ccc5ccccc5c4)c3)ccc2c1`: the growth was -33.6% (active). For the compound `O=[N+]([O-])c1ccc(S(=O)(=O)OCCCCOS(=O)(=O)c2ccc([N+](=O)[O-])cc2)cc1`, the growth was 101%.

Consider `C[N+]1(CC2CO2)CCCCCC1` (stereo not given), for which the growth was 109%.

`COc1ccc(C(=O)C[C@]2(O)C(=O)Nc3c(Cl)ccc(Cl)c32)cc1`: the growth is -6.62% (active). For the compound `N=c1ccn2c(n1)O[C@@H]1[C@@H](O)[C@H](CO)O[C@@H]12`, the growth was 84%.

As to `O=C(Nc1ccc(Br)c(Cl)c1)c1cc(F)ccc1O`, the growth was -33.4% (active). For `COc1ccc2nc3cc(Cl)ccc3c(NC(=O)CSc3ccc(Cl)cc3)c2c1`, the growth was -50.7% (active). As for `CC(=O)C(C)Cc1cc2c(cc1C)C(C)(C)CCC2(C)C` (stereo not given), the figure is 101%.

For `Nc1c(C(=O)C[C@@H](N)CO)ccc2c1C(=O)CCO2`, the growth is 51.9%. Turning to `CC(C)c1ccc(Nc2n[nH]c(=S)s2)cc1`, the growth is 97.7%. Take `O=C(CCl)N1c2cccc3cccc(c23)N(C(=O)CCl)C1c1cn(-c2ccccc2)nc1-c1cccc([N+](=O)[O-])c1`: the growth is 27.7%. Turning to `CC(C)CSc1ncnc2nc[nH]c12`, the growth was 133%. On to `COc1ccc(-c2nc(N)n(C(=S)Nc3ccccc3)n2)cc1`, for which the growth was 96.4%.

For `Cn1c2ccccc2c2c3[nH][nH]c(=O)c3c3c4ccccc4[nH]c3c21`, the growth was 4.77% (active). On to `CSc1[nH]c2ncnc(N)c2c1C#N`, for which the growth is 112%. For `N#Cc1cc(-c2nc3ccccc3s2)c(=O)n(NS(=O)(=O)c2ccccc2)c1N`, the growth is 103%. As for `S=C(N/N=C/c1cc(Cl)cc(Cl)c1)NC12CC3CC(CC(C3)C1)C2`, the growth was 104%. `CCSC1=CC(=O)c2ccccc2C1=O`: the growth is 50.9%. With `Cc1ccc(C)c(NC(=O)c2sc3c(=O)[nH]cnc3c2C)c1`, the growth was 65.4%.

For `Clc1ccc(-c2cc(-c3ccccc3)nc(N3CCN(CCCNc4ccnc5cc(Cl)ccc45)CC3)n2)cc1`, the growth was -39% (active).

As to `CCOC(=O)c1cc(C(=O)c2ccc(OC)c(OC)c2)n2ccc(/C=C/c3cc[n+](CC(=O)c4ccc(OC)c(OC)c4)cc3)cc12`, the growth was 88.6%.

These data come from PubChem BioAssay (NCI).
